Measurements: PubChem BioAssay
Active and inactive are the calls of the source.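 Rule for the calls, unless noted: active = GFP response above 150% of the DMSO level; inconclusive = fewer than 70 events counted for a yeast strain; inactive = the rest.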

How the values were obtained:
[1] = reduced mouse 2C T cell binding to pMHC/ICAM-1 vesicles – MLPCN validation set, flow cytometry, LFA-1/ICAM-1 modulator project, pilot screen (AID 2523;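 active = response below a set limit, under 55% cells CD8-positive and vesicle-bound, and CD8 cells' 90th-percentile brightness under 279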;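 for vesicle binding response: mean PE anti-B7-1 fluorescence of CD8+ cells relative to row control; 100% = QL9-loaded vesicles with DMSO vehicle in the same plate row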); conditions: 2C mouse CD8+ T cells, at 7 µM, stronger effect = lower value; double positive events: measured here: CD8+/vesicle+ event percentage
[2] = target: Integrin beta-1 (Homo sapiens) + Integrin alpha-4 (Homo sapiens) (UniProt P13612+P05556); test: alpha4beta1 integrin LIBS antibody binding reduction – U937 cells, HUTS-21 mAb, flow cytometry, validation set, VLA-4 allosteric modulator project, pilot screen (AID 2674;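 active = inhibition above 50%, about 3 SD of the validation set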;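 note: antibody binding induced by the VLA-4 ligand LDV present at three times its Kd; 0% = LDV ligand with antibody and no compound and 100% = antibody without LDV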); conditions: HUTS-21 LIBS mAb binding, at 6.7 µM, stronger effect = higher value, binding induced by LDV ligand
Chain of Integrin beta-1 (Homo sapiens) + Integrin alpha-4 (Homo sapiens) (P05556 whole entry, looked up): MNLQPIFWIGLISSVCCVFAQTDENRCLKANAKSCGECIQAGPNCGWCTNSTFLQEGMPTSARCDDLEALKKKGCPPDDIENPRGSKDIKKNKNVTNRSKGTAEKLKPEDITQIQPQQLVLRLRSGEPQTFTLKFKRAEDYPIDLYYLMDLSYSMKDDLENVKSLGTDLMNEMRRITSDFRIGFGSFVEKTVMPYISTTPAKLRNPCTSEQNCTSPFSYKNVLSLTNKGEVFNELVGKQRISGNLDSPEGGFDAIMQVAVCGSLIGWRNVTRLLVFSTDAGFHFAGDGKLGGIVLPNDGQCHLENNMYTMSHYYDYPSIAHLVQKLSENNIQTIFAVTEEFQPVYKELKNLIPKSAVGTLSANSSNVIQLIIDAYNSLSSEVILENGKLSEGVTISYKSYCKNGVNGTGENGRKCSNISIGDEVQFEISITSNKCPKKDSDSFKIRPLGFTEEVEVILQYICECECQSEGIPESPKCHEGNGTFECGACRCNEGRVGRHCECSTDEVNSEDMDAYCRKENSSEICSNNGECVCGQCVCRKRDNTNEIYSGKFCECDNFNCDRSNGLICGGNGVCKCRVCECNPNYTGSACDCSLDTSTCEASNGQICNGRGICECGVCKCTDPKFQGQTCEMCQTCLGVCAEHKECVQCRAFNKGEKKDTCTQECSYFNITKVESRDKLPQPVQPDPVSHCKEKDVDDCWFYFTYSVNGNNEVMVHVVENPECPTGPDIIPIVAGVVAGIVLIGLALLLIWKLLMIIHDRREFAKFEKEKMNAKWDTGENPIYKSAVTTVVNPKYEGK
Chain of Integrin beta-1 (Homo sapiens) + Integrin alpha-4 (Homo sapiens) (P13612 whole entry, looked up): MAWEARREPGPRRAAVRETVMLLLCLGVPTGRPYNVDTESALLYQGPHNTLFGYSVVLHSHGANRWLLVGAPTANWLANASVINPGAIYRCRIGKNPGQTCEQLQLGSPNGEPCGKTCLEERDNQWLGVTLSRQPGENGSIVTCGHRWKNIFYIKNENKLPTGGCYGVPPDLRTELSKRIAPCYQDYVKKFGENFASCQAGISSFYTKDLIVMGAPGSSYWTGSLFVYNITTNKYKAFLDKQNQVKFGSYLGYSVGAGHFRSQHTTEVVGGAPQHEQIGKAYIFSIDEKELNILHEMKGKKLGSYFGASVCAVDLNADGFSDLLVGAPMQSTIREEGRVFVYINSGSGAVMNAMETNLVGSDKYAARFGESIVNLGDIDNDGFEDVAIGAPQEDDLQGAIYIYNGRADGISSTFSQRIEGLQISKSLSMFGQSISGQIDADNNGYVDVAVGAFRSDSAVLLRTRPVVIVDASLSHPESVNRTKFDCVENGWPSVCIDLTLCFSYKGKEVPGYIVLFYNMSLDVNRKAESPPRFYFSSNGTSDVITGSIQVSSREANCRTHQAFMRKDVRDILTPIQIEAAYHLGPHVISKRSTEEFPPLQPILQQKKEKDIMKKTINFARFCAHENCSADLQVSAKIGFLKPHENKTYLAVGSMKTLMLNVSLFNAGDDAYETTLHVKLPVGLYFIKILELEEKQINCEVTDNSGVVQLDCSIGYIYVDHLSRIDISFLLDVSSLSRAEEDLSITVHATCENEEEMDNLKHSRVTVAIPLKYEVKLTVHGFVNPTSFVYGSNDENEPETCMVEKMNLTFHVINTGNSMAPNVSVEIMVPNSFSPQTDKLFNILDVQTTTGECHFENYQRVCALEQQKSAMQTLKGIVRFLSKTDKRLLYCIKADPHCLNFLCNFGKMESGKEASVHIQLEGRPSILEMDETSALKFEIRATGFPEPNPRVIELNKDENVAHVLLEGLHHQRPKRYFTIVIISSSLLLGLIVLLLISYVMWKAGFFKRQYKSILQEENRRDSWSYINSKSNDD

[3] = calorie-restriction mimetic ROS inhibitors, yeast – validation compound set, pilot screen (AID 2706;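 active = superoxide response below 65% of plate, a cut near 3 SD across the whole screen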;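 note: yeast exposed to compound for one week at 30 degrees C before staining; 100% = mean of all compound wells on the same plate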); conditions: S. cerevisiae aging, superoxide DHE fluorescence; at 10 µM, stronger effect = lower value
[4] = target: Beta-adrenergic receptor kinase 1 (Homo sapiens) (UniProt P25098); test: GRK2 binders displacing RNA aptamer, biochemical, validation, human GRK2, bead flow cytometry (AID 488806;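 active = aptamer binding inhibition above 30%, about 3 SD of noise from non-fluorescent compounds; inactive = inhibition at or below 30%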); conditions: bead-bound GRK2, FAM-aptamer displacement, at 10 µM, stronger effect = higher value
Chain of Beta-adrenergic receptor kinase 1 (Homo sapiens) (P25098 whole entry, looked up): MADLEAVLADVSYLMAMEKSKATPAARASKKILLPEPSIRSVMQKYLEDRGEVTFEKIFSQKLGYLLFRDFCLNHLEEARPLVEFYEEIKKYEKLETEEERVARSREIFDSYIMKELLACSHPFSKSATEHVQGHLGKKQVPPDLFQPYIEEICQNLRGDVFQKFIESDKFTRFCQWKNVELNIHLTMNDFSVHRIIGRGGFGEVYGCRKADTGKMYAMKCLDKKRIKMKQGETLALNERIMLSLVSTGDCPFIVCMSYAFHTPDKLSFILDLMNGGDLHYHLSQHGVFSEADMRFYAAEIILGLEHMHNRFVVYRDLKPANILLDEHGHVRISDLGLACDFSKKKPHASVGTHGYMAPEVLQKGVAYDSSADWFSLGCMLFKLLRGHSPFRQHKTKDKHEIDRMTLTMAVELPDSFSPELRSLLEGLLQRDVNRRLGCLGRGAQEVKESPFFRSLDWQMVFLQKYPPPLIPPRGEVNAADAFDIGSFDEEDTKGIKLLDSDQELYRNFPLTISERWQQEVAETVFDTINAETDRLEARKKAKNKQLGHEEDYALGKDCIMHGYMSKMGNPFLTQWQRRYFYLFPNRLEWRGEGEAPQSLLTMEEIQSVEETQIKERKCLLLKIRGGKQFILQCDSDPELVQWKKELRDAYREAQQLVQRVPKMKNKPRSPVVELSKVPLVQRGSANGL

[5] = target: Beta-2 adrenergic receptor (Homo sapiens) (UniProt P07550); test: agonist-induced loss of surface beta2AR – cell-based, FAP fluorogen, flow cytometry, validation set, pilot screen (AID 504459;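 active = percent response above 42, roughly 3 SD of non-fluorescent test compounds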;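 note: agonist-driven loss of surface beta2AR via internalization measured by FAP dye flow cytometry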); conditions: Am2.2-beta2AR cells, at 10 µM, stronger effect = higher value
Chain of Beta-2 adrenergic receptor (Homo sapiens) (P07550 whole entry, looked up): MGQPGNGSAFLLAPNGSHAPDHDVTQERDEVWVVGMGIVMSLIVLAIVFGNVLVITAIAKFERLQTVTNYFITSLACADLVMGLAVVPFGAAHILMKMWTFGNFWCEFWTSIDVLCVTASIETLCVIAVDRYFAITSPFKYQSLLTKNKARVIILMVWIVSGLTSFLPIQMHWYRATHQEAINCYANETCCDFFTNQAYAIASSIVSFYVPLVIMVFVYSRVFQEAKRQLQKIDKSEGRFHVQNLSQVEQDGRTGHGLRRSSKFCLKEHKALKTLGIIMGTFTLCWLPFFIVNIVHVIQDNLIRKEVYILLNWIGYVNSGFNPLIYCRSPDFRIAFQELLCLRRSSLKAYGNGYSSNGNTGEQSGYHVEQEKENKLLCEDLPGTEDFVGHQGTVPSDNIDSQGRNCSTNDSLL

[6] = target: AP-2 complex subunit beta (Homo sapiens) (UniProt P63010); test: beta-arrestin/AP2 interaction blockers – biochemical, validation set, GST-AP2 beads, flow cytometry, pilot screen (AID 504541;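 active = inhibition above 54%, about 3 SD of non-fluorescent compounds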;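 note: AP2 carries R879A mutation and is captured from E. coli lysate; bead-bound FITC arrestin peptide fluorescence measuring arrestin peptide binding to AP2; 0% = DMSO wells and 100% = excess unlabeled arrestin peptide control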); conditions: FITC arrestin peptide, at 10 µM, stronger effect = higher value, AP2 beta2 appendage fragment, R879A mutant
Chain of AP-2 complex subunit beta (Homo sapiens) (P63010 whole entry, looked up, the tested form may be a part, one chain of several): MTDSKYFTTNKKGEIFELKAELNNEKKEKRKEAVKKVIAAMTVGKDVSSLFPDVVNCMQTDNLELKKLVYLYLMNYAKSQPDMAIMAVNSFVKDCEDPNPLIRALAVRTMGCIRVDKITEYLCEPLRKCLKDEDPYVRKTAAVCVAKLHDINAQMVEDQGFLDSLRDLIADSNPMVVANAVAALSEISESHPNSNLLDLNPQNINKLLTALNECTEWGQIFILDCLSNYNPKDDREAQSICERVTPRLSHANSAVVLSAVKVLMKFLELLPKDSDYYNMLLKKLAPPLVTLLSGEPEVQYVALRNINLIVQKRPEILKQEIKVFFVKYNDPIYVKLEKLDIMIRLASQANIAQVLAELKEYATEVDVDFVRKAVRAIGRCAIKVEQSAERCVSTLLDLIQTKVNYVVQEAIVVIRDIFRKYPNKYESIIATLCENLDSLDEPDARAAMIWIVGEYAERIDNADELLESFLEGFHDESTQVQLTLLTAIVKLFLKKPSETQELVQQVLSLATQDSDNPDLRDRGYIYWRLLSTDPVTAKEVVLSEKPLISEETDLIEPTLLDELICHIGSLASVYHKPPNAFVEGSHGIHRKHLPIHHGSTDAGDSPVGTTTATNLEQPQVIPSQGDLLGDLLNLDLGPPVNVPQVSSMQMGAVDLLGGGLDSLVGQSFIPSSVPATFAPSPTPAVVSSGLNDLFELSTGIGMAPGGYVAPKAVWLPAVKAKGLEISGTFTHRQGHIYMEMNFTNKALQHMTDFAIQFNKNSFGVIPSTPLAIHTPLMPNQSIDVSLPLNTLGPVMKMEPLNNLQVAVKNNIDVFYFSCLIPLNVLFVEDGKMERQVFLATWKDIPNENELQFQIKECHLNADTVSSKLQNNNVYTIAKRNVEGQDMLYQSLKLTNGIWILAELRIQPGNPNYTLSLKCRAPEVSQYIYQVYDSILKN

[7] = cytosolic pH regulators acting via V-ATPase – S. cerevisiae, pHLuorin, HTS validation (AID 504600; in the data active = response above about 15%;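 note: plate controls were DMSO for no effect and reference compound for full effect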); conditions: V-ATPase proton transport, at 10 µM, stronger effect = higher value
[8] = test system: anti-desmoglein-3 scFv antibody binding to human DSG3; test: blockers of pathogenic pemphigus antibody–desmoglein-3 binding – biochemical, validation compound set, bead-based, flow cytometry, pilot screen (AID 588368;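 active = binding below the plate cutoff, the plate median minus 3 SD, with a reading above zero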;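 note: signal is the median channel fluorescence of bead-bound GFP antibody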); conditions: Protein G beads, DSG3-Fc, scFv-GFP binding, at 10 µM, stronger effect = lower value
[9] = Nile Red efflux blockade in pump-expressing yeast – validation compound set, multiplex, phenotypic, pilot screen (AID 588506;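 active = efflux inhibition above 0.42, the validation set average plus 4 SD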;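 note: Nile Red retained in cells so higher fluorescence means more efflux inhibition; 0 = negative control wells and 1 = enniatin B 25 µM full block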); conditions: S. cerevisiae pump-expressing triplex, Nile Red efflux flow cytometry; at 10 µM; stronger effect = higher value; the pumps come from Candida albicans
[10] = target: ATP-binding cassette sub-family B member 6 (Homo sapiens) (UniProt Q9NP58); test: blockers of ABCB6-driven porphyrin uptake – K562-ABCB6 cells, flow cytometry, validation set, pilot screen (AID 588550;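 active = inhibition above the screen-wide mean plus 3 SD, about 51%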;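 note: 0% = DMSO wells and 100% = benzethonium chloride 70 µM positive control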); conditions: K562-ABCB6 porphyrin accumulation, 1 h, at 10 µM, stronger effect = higher value
Chain of ATP-binding cassette sub-family B member 6 (Homo sapiens) (Q9NP58 whole entry, looked up): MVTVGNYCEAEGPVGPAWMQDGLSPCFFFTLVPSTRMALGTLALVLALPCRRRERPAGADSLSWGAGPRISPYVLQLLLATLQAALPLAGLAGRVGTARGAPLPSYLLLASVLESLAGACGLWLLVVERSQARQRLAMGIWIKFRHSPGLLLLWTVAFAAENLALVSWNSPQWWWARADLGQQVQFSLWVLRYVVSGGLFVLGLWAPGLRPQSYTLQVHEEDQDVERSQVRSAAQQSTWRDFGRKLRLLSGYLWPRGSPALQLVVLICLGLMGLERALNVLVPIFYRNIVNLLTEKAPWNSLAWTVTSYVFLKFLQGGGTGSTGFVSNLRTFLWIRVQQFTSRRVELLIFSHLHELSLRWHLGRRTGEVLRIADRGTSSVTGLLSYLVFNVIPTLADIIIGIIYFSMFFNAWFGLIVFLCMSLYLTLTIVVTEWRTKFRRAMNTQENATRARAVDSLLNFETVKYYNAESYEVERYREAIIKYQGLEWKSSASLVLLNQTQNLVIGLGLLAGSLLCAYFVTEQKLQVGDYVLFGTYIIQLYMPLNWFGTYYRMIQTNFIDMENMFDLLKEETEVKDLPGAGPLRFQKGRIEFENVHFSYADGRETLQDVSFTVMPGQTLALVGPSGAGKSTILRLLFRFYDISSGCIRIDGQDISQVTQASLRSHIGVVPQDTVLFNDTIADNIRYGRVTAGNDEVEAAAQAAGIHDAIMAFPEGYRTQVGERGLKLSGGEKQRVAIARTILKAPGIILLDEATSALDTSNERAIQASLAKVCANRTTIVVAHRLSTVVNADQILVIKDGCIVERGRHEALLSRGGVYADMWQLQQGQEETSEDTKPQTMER

[11] = AML differentiation inducers, ER-HoxA9 marrow cells – cell-based, GFP/MAC1 double positive, flow cytometry, validation set, primary screen (AID 588685;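 active = differentiation response of at least 50%, scaled between solvent and reference control, from cells with both markers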;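 note: compound exposure lasts four days before antibody staining and flow analysis; 0% = DMSO wells and 100% = 5 µM fulvestrant positive control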); conditions: stronger effect = higher value, normalized: vehicle 0, fulvestrant 100
[12] = hit retest on RPL19A-GFP reporter strain – cell-based, S. cerevisiae, flow cytometry, cherry picks, mother/daughter gates, confirmation (AID 2270;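 active = GFP response below 50% of the DMSO control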); conditions: 3 h, at 10 µM, stronger effect = lower value, 100 = same GFP as DMSO wells
[13] = yeast TOR pathway reporter LAP4-GFP change – cell-based, cherry picks, flow cytometry, mother/daughter gates, confirmation (AID 2271;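 active = GFP response above 150% of the DMSO control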;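 note: ratio of sample to DMSO plate mean so 100% equals DMSO level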); conditions: S. cerevisiae LAP4-GFP strain, 3 h, at 10 µM, stronger effect = higher value, 100 means same as DMSO control
[14] = TOR pathway reporter MEP2-GFP, retest of hits – S. cerevisiae, flow cytometry GFP, cherry picks, confirmation (AID 2272;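 active = GFP response above 150% of the DMSO control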;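 note: ratio of well signal to plate DMSO mean so 100% equals DMSO level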); conditions: S. cerevisiae MEP2-GFP strain, 3 h, at 10 µM, stronger effect = higher value
[15] = yeast AGP1-GFP fluorescence change, single-dose – cell-based, flow cytometry, S. cerevisiae, cherry picks, confirmation (AID 2273);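 note: median GFP channel fluorescence over the whole cell population gate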; conditions: S. cerevisiae AGP1-GFP strain, 3 h, at 10 µM
[16] = TOR pathway CIT2 reporter hit retest – S. cerevisiae, GFP fusion, cherry picks, mother/daughter gates, confirmation (AID 2274); conditions: S. cerevisiae CIT2-GFP strain, flow cytometry, 3 h, at 10 µM, stronger effect = higher value
[17] = measured here: daughter cell gate
[18] = measured here: mother cell gate

O=C(O)C1Sc2[nH]c(=O)sc2C2c3ccc(O)cc3OC(=O)C12 (stereo not drawn)
inactive: vesicle binding response [1] 157% | inhibition [2] -11.8% | superoxide response (% of plate) [3] 107% | aptamer binding inhibition [4] 1% | response [5] -11.1% | inhibition [6] -0.44% | response [7] 5.3% | binding (% of control) [8] 95.7% | efflux inhibition (fraction of control) [9] -0.1 | inhibition [10] -131% | differentiation response [11] -3.11%
62.6%: double positive events [1]

CCCCC[C@H](O)/C=C/[C@@H]1[C@@H](C/C=C\CCCC(=O)O)[C@H]2CO[C@@H]1C2
59%: double positive events [1]
inactive: vesicle binding response [1] 192% | inhibition [2] -8.78% | superoxide response (% of plate) [3] 110% | aptamer binding inhibition [4] -1% | response [5] -18.1% | inhibition [6] 1.57% | response [7] -0.38% | binding (% of control) [8] 101% | efflux inhibition (fraction of control) [9] 0.08 | inhibition [10] -1% | differentiation response [11] -10.9%

N/C(=N\OC(=O)c1ccc(Cl)cc1Cl)c1ccccc1
active: GFP response relative to DMSO [13] 155% | GFP response, % of DMSO [16] 151%
inactive: GFP response vs DMSO [12] 98.4% | GFP response vs DMSO [14] 106% | GFP response, % of DMSO [15] 80.1%

Cc1cccc(N=c2oc3cc(O)ccc3cc2C(N)=O)c1
90.5%: GFP response, % of DMSO [16, 17]
inactive: GFP response vs DMSO [12] 96.5% | GFP response relative to DMSO [13] 100% | GFP response vs DMSO [14] 106% | GFP response, % of DMSO [15] 102% | GFP response, % of DMSO [16] 108%

CCc1cccc2c1NC1(CCCC1)CC2C (stereo not drawn)
58.5%: double positive events [1]
active: response [5] 45.9%
inactive: vesicle binding response [1] 185% | inhibition [2] -16.8% | superoxide response (% of plate) [3] 96.3% | aptamer binding inhibition [4] 4% | inhibition [6] -1.05% | response [7] 1.08% | binding (% of control) [8] 97.6% | efflux inhibition (fraction of control) [9] -0.06 | inhibition [10] -41% | differentiation response [11] 10.4%

Cc1cc(C(=O)NC(CC(C)C)C(=O)O)cc(C)c1[N+](=O)[O-] (stereo not drawn)
61.7%: double positive events [1]
inactive: vesicle binding response [1] 204% | inhibition [2] -2.43% | superoxide response (% of plate) [3] 96.9% | aptamer binding inhibition [4] 4% | response [5] 1% | inhibition [6] 1.45% | response [7] -4.26% | binding (% of control) [8] 99% | efflux inhibition (fraction of control) [9] -0.12 | inhibition [10] 17% | differentiation response [11] -10.4%

COc1ccccc1/C=C/C(=O)c1ccc(Cl)cc1
inactive: GFP response vs DMSO [12] 102% | GFP response relative to DMSO [13] 92.6% | GFP response vs DMSO [14] 97.8% | GFP response, % of DMSO [15] 98.9% | GFP response, % of DMSO [16] 103%

O=C1CCCCCN1Cc1ccccc1
62.4%: double positive events [1]
inactive: vesicle binding response [1] 208% | inhibition [2] 3.67% | superoxide response (% of plate) [3] 97.2% | aptamer binding inhibition [4] 7% | response [5] -1.56% | inhibition [6] -4.78% | response [7] 5.84% | binding (% of control) [8] 101% | efflux inhibition (fraction of control) [9] -0.24 | inhibition [10] 5% | differentiation response [11] 8.8%

COc1ccccc1C1(CC(=O)N2CCCCC2)CCOC(C(C)C)C1 (stereo not drawn)
60.3%: double positive events [1]
inactive: vesicle binding response [1] 205% | inhibition [2] 6.4% | superoxide response (% of plate) [3] 97.5% | aptamer binding inhibition [4] 0% | response [5] 8.83% | inhibition [6] -7.8% | response [7] 2.05% | binding (% of control) [8] 105% | efflux inhibition (fraction of control) [9] 0.33 | inhibition [10] 6% | differentiation response [11] 23.2%

O=C(NCCc1nc2ccccc2[nH]1)c1cccc(Br)c1
inactive: vesicle binding response [1] 224% | inhibition [2] 11.9% | superoxide response (% of plate) [3] 92.6% | aptamer binding inhibition [4] 4% | response [5] -6.54% | inhibition [6] -1.76% | response [7] 3.78% | binding (% of control) [8] 97.8% | efflux inhibition (fraction of control) [9] -0.1 | inhibition [10] 5% | differentiation response [11] 0.8%
72.8%: double positive events [1]

Fc1cccc(Cc2noc(CN3CCN(c4cnccn4)CC3)n2)c1
56.6%: double positive events [1]
inactive: vesicle binding response [1] 45.8% | inhibition [2] -3.57% | superoxide response (% of plate) [3] 108% | aptamer binding inhibition [4] -1% | response [5] -4.45% | response [7] -3.37% | binding (% of control) [8] 97.4% | efflux inhibition (fraction of control) [9] 0.11 | inhibition [10] 0% | differentiation response [11] 41.3%
active: inhibition [6] 56.4%

CN(C)CCCN(C(=O)c1cccs1)c1nc(-c2ccccc2)cs1
inactive: GFP response vs DMSO [12] 98% | GFP response relative to DMSO [13] 90.7% | GFP response vs DMSO [14] 102% | GFP response, % of DMSO [15] 100% | GFP response, % of DMSO [16] 101%

O=C(NOC(=O)c1ccccc1)c1ccccc1
inactive: GFP response vs DMSO [12] 108% | GFP response relative to DMSO [13] 118% | GFP response vs DMSO [14] 130% | GFP response, % of DMSO [15] 88.2% | GFP response, % of DMSO [16] 113%
103%: GFP response, % of DMSO [16, 17]
96.6%: GFP response, % of DMSO [16, 18]

CC(C)(C)C(=O)NC(=S)NNC(=O)c1sc2ccccc2c1Cl
90.5%: GFP response, % of DMSO [16, 17]
active: GFP response relative to DMSO [13] 242%
91.5%: GFP response, % of DMSO [16, 18]
inactive: GFP response vs DMSO [12] 116% | GFP response vs DMSO [14] 122% | GFP response, % of DMSO [15] 137% | GFP response, % of DMSO [16] 106%

CCc1cn([C@H]2C[C@H](O)[C@@H](CO)O2)c(=O)[nH]c1=O
71.1%: double positive events [1]
inactive: vesicle binding response [1] 232% | inhibition [2] -0.33% | superoxide response (% of plate) [3] 95.6% | aptamer binding inhibition [4] -1% | response [5] 7.43% | inhibition [6] 3.19% | response [7] -0.71% | binding (% of control) [8] 100% | efflux inhibition (fraction of control) [9] -0.42 | inhibition [10] 16% | differentiation response [11] 1.64%

Fc1ccc(C2Nc3cccc4cccc(c34)N2)cc1
inactive: GFP response vs DMSO [12] 98.2% | GFP response relative to DMSO [13] 106% | GFP response vs DMSO [14] 97.8% | GFP response, % of DMSO [15] 95.4% | GFP response, % of DMSO [16] 97.8%
